# PD-1 reverse act: activators reversing PD-1 mediated T-cell inhibition, primary screen, luminescence, primary human CD4 T cells, PD-L1 beads; AID 2316, 2010; CellTiter-Glo 96 h; 29,000 tested, under 10 active; activation, % (test concentration not listed); call rule not given here
# NOMO-1 viab: NOMO-1 AML cell viability reduction, primary screen, STK33 inhibitor project, CellTiter-Glo luminescence | hit rate 7.5% among 37,000 | NOMO-1 AML viability, 72 h | AID 2330, 2010 | inhibition, % (no concentration beside the values); in the data active means inhibition above about 80%; inconclusive means no clear call, values can overlap the other calls
# Shh pathway inh: Hedgehog pathway signaling inhibitors, primary screen, luminescence, Shh-LIGHT2 cells, Gli-luciferase | Shh-LIGHT2 Gli-luciferase reporter, 30 h | inhibition, % (no concentration beside the values) | hit rate 2.1% among 22,000 | AID 2313, 2010;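 active means mean inhibition across valid replicates above about 65%, limit read from the data; inconclusive means mean under the limit, yet half or more replicates past it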;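 further: pathway switched on by Shh-conditioned medium diluted 1 in 25 in low serum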
# Hits are given with their value; – = inactive; ? = inconclusive; · = no result given. This is a sample that favours compounds with a hit; in the whole collection about 7.7% have one here.
SMILES,PD-1 reverse act,NOMO-1 viab,Shh pathway inh
C[C@@H]1CCCCO[C@H](CN(C)Cc2ccc(Cl)c(Cl)c2)[C@@H](C)CN([C@H](C)CO)C(=O)c2cc(NS(=O)(=O)c3ccc(Cl)cc3)ccc2O1,–,116,–
CSc1cccc(NC(=O)CSc2nnc(-c3ccco3)n2C)c1,–,–,·
CC1(C)CC[C@]2(C(=O)O[C@@H]3O[C@H](CO)[C@@H](O)[C@H](O)[C@H]3O)CC[C@]3(C)C(=CCC4[C@@]5(C)CC[C@H](OC6O[C@H](CO)[C@@H](O)[C@H](O[C@@H]7O[C@H](CO)[C@@H](O)[C@H](O)[C@H]7O)[C@H]6O)C(C)(C)C5CC[C@]43C)[C@@H]2C1 (some centres not stated),·,·,–
COc1ccc(S(=O)(=O)Nc2ccc3c(c2)C(=O)N([C@H](C)CO)C[C@@H](C)[C@@H](CN(C)Cc2ccc(C(=O)Nc4ccccc4N)cc2)O3)cc1,–,108,·
CC(=O)CCc1c(C)[nH]c2ccccc2c1=O,·,–,·
C[C@H](CO)N1C[C@H](C)[C@H](CN(C)S(=O)(=O)c2cccs2)Oc2c(NC(=O)Nc3ccc(C(F)(F)F)cc3)cccc2C1=O,–,92.0,–
COC(=O)/C=C/S(=O)(=O)c1ccc(NC(C)=O)cc1,–,125.5,94.4
C[C@@H]1CCCCO[C@H](CN(C)S(=O)(=O)c2ccc(F)cc2)[C@@H](C)CN([C@H](C)CO)C(=O)c2cc(NS(=O)(=O)c3ccc(Cl)cc3)ccc2O1,·,–,–
CCN(CC(=O)Nc1cccc(OC)c1)S(=O)(=O)c1ccc2ccccc2c1,–,–,·
C[C@@H]1CN([C@H](C)CO)C(=O)Cc2cc(NC(=O)Cc3ccccc3)ccc2O[C@H]1CN(C)Cc1ccc2c(c1)OCO2,–,–,–
COc1cccc(-c2cc(=O)c3ccccc3o2)c1N,–,–,–
C[C@@H]1CN([C@H](C)CO)C(=O)c2cccc(NC(=O)c3ccc(-c4nccs4)cc3)c2O[C@@H]1CN(C)Cc1ccc(C(F)(F)F)cc1,–,–,–
O=c1oc(Cl)c(Cl)c2ccccc12,·,119,79
COc1c(Cc2ccccc2O)c(O)c(Cc2ccccc2O)c(O)c1C(=O)CCc1ccccc1,–,106,89
COc1cccc(NC(=O)c2ccc(OC)c(OC)c2)c1,–,–,–
C[C@H](CO)N1C[C@H](C)[C@@H](CN(C)S(=O)(=O)c2ccc(Cl)cc2)Oc2c(NC(=O)Nc3ccccc3)cccc2C1=O,–,–,–
C[C@@H]1CN([C@H](C)CO)C(=O)c2cccc(NC(=O)Nc3ccc(F)cc3)c2O[C@H]1CN(C)S(=O)(=O)c1cccs1,–,–,–
COc1ccc(CC(=O)Nc2ccc(NC(=O)c3ccco3)cc2)cc1OC,–,114,·
COc1cccc(C(=O)COc2cccc(NC(=O)c3cccc([N+](=O)[O-])c3)c2)c1,–,?,·
O=C(CSc1nnc2sc3ccccc3n12)Nc1c(Cl)cccc1Cl,–,–,·
O=C(N1CC(Oc2ccc(Cl)cc2)C1)N1CC(Oc2ccc(Cl)cc2)C1,–,–,–
Cc1cccc(N2C(=O)c3ccc(C(=O)Nc4c[nH]c(=O)[nH]c4=O)cc3C2=O)c1C,–,–,–
Cc1cc(C)c2c3c1C1C=CCC1CN3C(C(=O)O)C1CC=CC21 (configuration not stated),–,115.0,–
C[C@@H]1CN([C@@H](C)CO)C(=O)c2cccc(NC(=O)Nc3ccc(F)cc3)c2O[C@@H]1CN(C)S(=O)(=O)c1ccc(Cl)cc1,–,82,–
c1ccc(-c2ccc3ccccc3n2)nc1,–,104.2,–
SMILES,PD-1 reverse act,NOMO-1 viab,Shh pathway inh
Cn1c(=O)c2c(nc(NCc3cccnc3)n2Cc2c(F)cccc2Cl)n(C)c1=O,–,–,·
C[C@@H]1O[C@@H](O[C@@H]2[C@@H](O)[C@H](O[C@@H]3[C@@H](O)[C@H](C)O[C@@H](O[C@H]4[C@H](O[C@H]5CC[C@@]6(C)C(CC[C@]7(C)C6CC=C6[C@@H]8CC(C)(C)CC[C@]8(C(=O)O)CC[C@]67C)[C@]5(C)CO)OC[C@H](O)[C@@H]4O)[C@@H]3O)O[C@H](CO)[C@H]2O[C@@H]2O[C@H](CO)[C@@H](O[C@@H]3OC[C@@H](O)[C@H](O)[C@H]3O)[C@H](O)[C@H]2O)[C@H](O)[C@H](O)[C@H]1O (some centres not stated),–,114,78
COc1ccc(CC(=O)N(CC#N)CC#N)cc1OC,–,–,–
CC1CC(=O)c2c(ccc3c2C(=O)c2c(O[C@@H]4O[C@@H](C)[C@H](O)[C@@H](O)[C@H]4O)cccc2C3=O)C1 (some centres not stated),–,–,–
CCOc1ccc(-n2c(SCC(=O)c3ccccc3)nnc2-c2ccncc2)cc1,–,–,·
CN1Cc2cc3c(cc2CCC(=O)c2cc4c(cc2C1)OCO4)OCO3,–,–,–
Cc1cc(C)cc(N(CC(=O)Nc2c(C)cc(C)cc2C)S(C)(=O)=O)c1,–,–,·
C[C@@H]1CCCCO[C@@H](CN(C)S(=O)(=O)c2ccc(F)cc2)[C@@H](C)CN([C@H](C)CO)C(=O)c2cc(NS(=O)(=O)c3ccc(Cl)cc3)ccc2O1,–,112,–
COc1cc(NC(=O)COc2cc(C)c(Cl)c(C)c2)ccc1NC(=O)c1ccco1,–,–,·
CCOC(=O)c1c(CN2CCCCC2)n(-c2ccccc2)c2cc(Br)c(OC)cc12,–,–,–
Cc1ccc2c(C)c(C(=O)Nc3sc4c(c3C(=O)NCC3CCCO3)CCCC4)oc2c1 (configuration not stated),·,114,·
C/C(=C/CO)CC[C@@H]1[C@@](C)(O)CCC2C(C)(C)CCC[C@]21C (some centres not stated),–,101,–
COC(=O)c1cc(C)cc(O)c1C(=O)c1c(O)cccc1O,·,·,–
CN(CC(=O)N1CCC(C(N)=O)CC1)S(=O)(=O)c1ccc(F)cc1,–,–,·
COc1ccc(CN(C)C[C@@H]2OCCCC[C@@H](C)Oc3ccc(NS(=O)(=O)c4ccc(Cl)cc4)cc3C(=O)N([C@H](C)CO)C[C@@H]2C)cc1,–,–,–
Cc1ccc(NC(=O)CSc2nnc(-c3cccnc3)n2-c2ccc(Br)cc2)cc1F,–,–,·
C[C@@H]1CN([C@H](C)CO)C(=O)Cc2cc(NC(=O)Cc3ccccc3)ccc2O[C@@H]1CN(C)Cc1ccc(Cl)c(Cl)c1,–,127,–
O=C(CSc1n[nH]c(-c2ccc(Cl)cc2)n1)Nc1c(F)cc(F)cc1Br,–,–,·
CCOC(=O)c1ccc(NC(=O)c2ccco2)cc1,–,–,–
O=C(Nc1ccccc1C(F)(F)F)C1Sc2nnc(-c3ccccc3)n2NC1c1ccc(F)cc1 (configuration not stated),–,–,–
CCc1ccccc1N(CC(=O)NC)S(C)(=O)=O,–,–,·
N#CN=C(N)c1sc2nc3c(cc2c1N)CCCCC3,–,–,–
CCOC(=O)c1ccccc1NC(=O)C(C)Oc1cc(C)c(Cl)c(C)c1 (configuration not stated),·,–,·
S=C(NC1CCCCC1)Sc1ccc(Cl)cc1,–,122,–
Cc1ccc(-c2ccc(OC(=O)c3ccccc3F)cc2)cc1,–,–,–
Cc1c(Cl)cccc1NC(=O)CNC(=O)c1ccc([N+](=O)[O-])cc1,–,–,·
Cc1cc(NC(=O)C(=O)NCCCN2CCOCC2)ccc1Br,·,–,·
